We go through 95 molecules from PubChem BioAssay AID777 (Sanford-Burnham Center for Chemical Genomics, 2007).

Among all 96,000 compounds or so, about 19,000 (20%) were called active.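 Rule for the calls: active = blocking of liver enzyme CYP2C9 beyond about 50% at 5 µM (limit read from the data); inactive = the rest.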 These entries were drawn from the full list.

The assay deals with Cytochrome P450 2C9 (Homo sapiens) (UniProt P11712). As to the kind of experiment: blockers of cytochrome P450 2C9 activity – biochemical, luminescence, ADME assay, primary screen (AID 777). Conditions: CYP2C9 Supersomes, luciferin-H conversion, at 5 µM, active compounds read high.
Chain of Cytochrome P450 2C9 (Homo sapiens) (P11712 whole entry, looked up): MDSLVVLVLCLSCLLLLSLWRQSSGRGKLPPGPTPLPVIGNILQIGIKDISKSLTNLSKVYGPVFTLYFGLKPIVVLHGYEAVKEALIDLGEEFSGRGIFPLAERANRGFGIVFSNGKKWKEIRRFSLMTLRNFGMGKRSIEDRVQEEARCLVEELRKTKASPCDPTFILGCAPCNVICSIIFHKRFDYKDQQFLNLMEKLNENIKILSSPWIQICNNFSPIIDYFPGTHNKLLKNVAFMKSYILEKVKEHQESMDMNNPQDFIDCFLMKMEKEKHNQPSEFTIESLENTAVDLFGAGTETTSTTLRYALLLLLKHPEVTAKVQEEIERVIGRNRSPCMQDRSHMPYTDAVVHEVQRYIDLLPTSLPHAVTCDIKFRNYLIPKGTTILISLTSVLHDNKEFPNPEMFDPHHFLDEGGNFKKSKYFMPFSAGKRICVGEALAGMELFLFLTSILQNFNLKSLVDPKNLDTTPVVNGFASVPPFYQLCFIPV
In general, inhibition refers to the drop in the measured response relative to a control, in per cent. Take `CC1=C(C(N)=O)C(c2sccc2C)n2nnnc2N1` (stereo not given): the inhibition is -4.8% (inactive). Consider `CCCN1C(=O)C(NS(=O)(=O)c2ccc(N)cc2)(C(F)(F)F)C(C(=O)OC)=C1C` (stereo not given), for which the inhibition was -3.4% (inactive). For `Cc1noc(C)c1S(=O)(=O)NCCc1ccc(S(N)(=O)=O)cc1`, the inhibition is -3.8% (inactive). In the case of `N#Cc1c(NC(=O)CSc2nc3ccccc3c(=O)n2Cc2ccco2)sc2c1CCCC2`, the inhibition was 3.9% (inactive). As to `O=C1CCCC2=C1C(c1ccccc1)n1c(s/c(=C/c3cccc(F)c3)c1=O)=N2` (stereo not given), the inhibition was 49.7% (inactive).

Turning to `Cn1c(=O)c2c(ncn2CC(=O)N2CCN(c3ccccc3)CC2)n(C)c1=O`, the inhibition is 6.8% (inactive). Then `O=C(Cn1nnc(-c2ccccc2)n1)NCc1ccc2c(c1)OCO2`, with 50.4% (active); and `COc1ccc(-c2cc(C)nc3nc(N)nn23)cc1`, with -29.3% (inactive); and `c1ccc(-n2ncc(-c3nn[nH]n3)n2)cc1`, with 46.2% (inactive). Take `COc1ccc(S(=O)(=O)NC2(C(F)(F)F)N=C3SCCN3C2=O)cc1` (stereo not given): the inhibition is -5.2% (inactive). As for `COc1ccc(-c2cc(C(F)(F)F)nc(NCc3cccnc3)n2)cc1`, the inhibition was 55.3% (active).

Consider `O=C(CCSc1ccccc1)NCCSc1ccccn1`, for which the inhibition is 41.7% (inactive). Then `O=P(O)(CP(=O)(c1ccccc1)c1ccccc1)c1ccccc1O`, with -5.8% (inactive).

For the molecule `CCOc1cccc(SCc2noc(C(=O)NC(C)C)c2C(=O)O)c1`, the inhibition is 73.7% (active).

For `Cc1nonc1NC(=O)c1ccccc1Br`, the inhibition was -27.2% (inactive).

As to `O=C(CSc1nnc(-c2ccccc2)o1)N1CCOCC1`, the inhibition is -9.8% (inactive). As for `Cc1nnc(NC(=O)CCCOc2ccccc2)s1`, the figure is -8.5% (inactive); as for `COC(=O)c1ccc(C2NC(=O)NC(C)=C2C(=O)N(C)C)cc1` (stereo not given), -16.8% (inactive). On to `CN(c1nc2ccccc2n2c(-c3ccco3)nnc12)S(=O)(=O)c1ccccc1`, for which the inhibition was 15.3% (inactive). As for `O=C(Nc1ccccc1)O/N=C1\CCCCC1c1ccc([N+](=O)[O-])cc1[N+](=O)[O-]` (stereo not given), the figure is 63.3% (active); as for `CC1Cc2ccccc2N1C(=O)CSc1nc2ccccc2o1` (stereo not given), 28.2% (inactive); as for `CN(C)CC(O)COc1ccc(C(C)(C)c2ccc(OCC(O)CN(C)C)cc2)cc1` (stereo not given), -6.4% (inactive). As for `Cc1ccc(NC(=S)NC(NC(=O)Cc2cccc3ccccc23)C(Cl)(Cl)Cl)cc1` (stereo not given), the figure is 96.6% (active). Consider `CN(C)/C=C(/C(=O)c1ccc(Cl)cc1)S(=O)(=O)c1ccccc1`, for which the inhibition was -9.5% (inactive). As to `COc1ccc(-c2noc(CSc3ccc(C)cc3)n2)cc1`, the inhibition was 52.3% (active).

Regarding `COc1ccc2oc(=O)c(C(=O)N3CCCc4ccccc43)cc2c1`, the inhibition is -44.4% (inactive). As for `O=C(CN1CCN(S(=O)(=O)c2ccc(Cl)s2)CC1)NCc1ccc(Cl)cc1`, the inhibition was 55.1% (active). As for `COc1cccc(-c2nnc(N(C)C(=O)c3ccno3)s2)c1`, the inhibition is 2.4% (inactive). For `O=C(CN1CCN(C2CCCCC2)CC1)Nc1ccccc1N1CCCCC1`, the inhibition is -1.6% (inactive). Then `N#C/C(=C\c1ccccc1)c1n[nH]c(Cn2cncn2)n1`, with 27% (inactive).

In the case of `Cc1cccc(OCc2nnc(SCn3nnc4ccccc4c3=O)o2)c1`, the inhibition is 35.9% (inactive). For `COc1ccc2c(c1)CCc1c(C(=O)N3CCc4ccccc4C3)noc1-2`, the inhibition is 73.7% (active). `Cc1ccc(C(C(=O)NCc2ccco2)N(CC2CCCO2)C(=O)Cn2nnc3ccccc32)cc1` (stereo not given): the inhibition was 14.4% (inactive). As for `COC(=O)C(C(=O)Nc1cccc(C)n1)C1CCCCCC1` (stereo not given), the figure is 33.3% (inactive); as for `Cc1ccc(C(=O)CSc2nnc(Cn3nnc4ccccc43)n2C)cc1`, 20.6% (inactive); as for `O=C(N/N=C\c1cccc(Br)c1)c1ccccc1-n1cccc1`, 66.3% (active). Take `CCC(C)Sc1nc(C)nc2c1c(=O)n(C)c(=O)n2C` (stereo not given): the inhibition was 8.4% (inactive). In the case of `Cc1cc2cc(CNC(=O)c3cccs3)ccc2[nH]1`, the inhibition was 60.2% (active). On to `COc1cccc2c(=O)n(CC(=O)N3CCCCCC3)ccc12`, for which the inhibition was -29.3% (inactive). Consider `O=[N+]([O-])c1ccc(NCCCN2CCOCC2)c(Cl)c1`, for which the inhibition was 6.4% (inactive). As to `FC(F)(F)c1nnc2ccc(N3CCN(c4ccccc4)CC3)nn12`, the inhibition is 27.4% (inactive). Take `CCCc1[nH]nc2c1C(c1ccc(OC)c(Cn3nc(C)c(Br)c3C)c1)C(C#N)=C(N)O2` (stereo not given): the inhibition is 11.8% (inactive). Take `CCOC(=O)C1(S(=O)(=O)c2ccc(Cl)cc2)CCN(Cc2ccccc2)CC1`: the inhibition is 21.8% (inactive). Then `Cc1cc(C)c(C#N)c(SCS(=O)c2ccc(C(C)(C)C)cc2)n1` (stereo not given), with -50.8% (inactive); and `CCS(=O)(=O)c1ccc2c(c1)N(S(=O)(=O)c1ccccc1)CC(C(=O)O)O2` (stereo not given), with 42.8% (inactive). Consider `CC(C)(C)NC(=O)CN(Cc1cccs1)C(=O)CNS(=O)(=O)c1ccccc1`, for which the inhibition was 26.8% (inactive). On to `Cc1ccccc1C(OCC(O)CN1CCCCC1CCO)c1ccccc1` (stereo not given), for which the inhibition is -0.6% (inactive). For the molecule `CC(C)c1ccc(NC(=O)CCN2C(=O)c3ccc([N+](=O)[O-])cc3C2=O)cc1`, the inhibition is 14.3% (inactive).

As for `CCC1(C)Cc2c(sc3nnn(CC(=O)Nc4ccc(Cl)cc4)c(=O)c23)CO1` (stereo not given), the inhibition was 49.3% (inactive). As for `O=C(Nc1cccc2ccccc12)N1CCN(Cc2ccc3c(c2)OCO3)CC1`, the inhibition is 38.9% (inactive). Turning to `O=C(NCc1ccccc1)C1C(=O)N(Cc2ccccc2)C(=O)C1C1(O)CCCC1` (stereo not given), the inhibition is 33.6% (inactive). On to `COc1cc(/C=N/O)cc(Br)c1OCc1cccc(Cl)c1`, for which the inhibition was -39.5% (inactive). Take `CCOCC(=O)Nc1cc(OC)c(Cl)cc1OC`: the inhibition is 13.3% (inactive). Regarding `O=C(CSc1nc2c(cnn2-c2ccc(F)cc2)c(=O)[nH]1)N1CCCCCC1`, the inhibition was 1.3% (inactive). For the molecule `O=C(CN1C(=O)COc2ccccc21)Nc1ccc(F)cc1`, the inhibition was 39% (inactive).

Consider `COC(CCN(C)C)(c1ccccc1)c1ccccc1`, for which the inhibition is -2.1% (inactive). For `O=S(=O)(c1ccc(Br)cc1)c1nc(-c2ccccc2)oc1NCc1cccnc1`, the inhibition was 17.3% (inactive). As for `COc1cccc(OCc2cc(/C=N/NC(=O)c3nc(Cl)c(Cl)c(N)c3Cl)ccc2OC)c1`, the figure is 84% (active); as for `CCCCCNC(=O)Cc1ccc(OC)cc1`, 14.9% (inactive); as for `CC(C)N(C(=O)Cn1c(SCC(=O)N2CCN(c3ccccc3)CC2)nc2ccccc21)C(C)C`, 14.3% (inactive). Then `CCC(Sc1nncn1C)C(=O)Nc1nnc(-c2ccc(Cl)cc2)s1` (stereo not given), with 32.9% (inactive); and `COc1ccccc1NC(=O)c1ccc2nc(N3C(=O)CCC3=O)sc2c1`, with -32% (inactive); and `CCOC(=O)c1c(-c2ccccc2)csc1NC(=S)NC(=O)c1ccccc1`, with 55% (active). On to `O=C(c1cc(-c2cccc(O)c2)on1)N1CCc2ccccc2C1`, for which the inhibition is 55.8% (active). As for `O=C(NC1CCCCC1)C1CC(=O)N(CCc2ccccc2)C1` (stereo not given), the figure is -4.8% (inactive); as for `O=C(c1c(Cl)nc2sccn12)N1CCCc2ccccc21`, 28.1% (inactive). `C=CCC(NCc1ccco1)c1ccc(OC)cc1` (stereo not given): the inhibition is -14.6% (inactive). As for `Cc1cccc(OCC(O)Cn2c(=N)n(CCN3CCOCC3)c3ccccc32)c1` (stereo not given), the figure is -8.4% (inactive); as for `Cc1c(C(=O)N2CC(C)OC(C)C2)sc2nc(-c3ccccc3)cn12` (stereo not given), 1.3% (inactive); as for `O=C(CN1C(=O)NC(Cc2ccccc2)(Cc2ccccc2)C1=O)NCC1CCCCC1`, 55% (active). Regarding `COc1ccc(-c2[nH]nc(-c3ccccc3)c2-c2nc3ccccc3[nH]2)cc1`, the inhibition is 10% (inactive). As to `CCn1c(NC(=O)c2ccccc2)c(-c2cccs2)c(=O)c2ccccc21`, the inhibition was 86.7% (active). As for `CCC(C)(C)NC(=O)C(c1cccn1C)N(Cc1ccc(C)cc1)C(=O)Cn1nnc2ccccc21` (stereo not given), the figure is 28.4% (inactive). On to `Cc1ccc(C)c(NC(=O)C2CC(=O)N(C(C)C)C2)c1` (stereo not given), for which the inhibition was -14.4% (inactive).

In the case of `O=C(CC1N=C2c3ccccc3N=C(SCc3ccccc3Cl)N2C1=O)NCc1ccco1` (stereo not given), the inhibition is 85.2% (active).

`Cc1cc(C(=O)CSc2nc(N)cc(=O)[nH]2)c(C)n1CCc1ccc(Cl)cc1`: the inhibition was 11.4% (inactive). Turning to `Cc1ccc(S(=O)(=O)N(c2cccc(C)c2)C2CCS(=O)(=O)C2)cc1` (stereo not given), the inhibition was 7.2% (inactive). Turning to `CCCn1nnc2sc3c(c2c1=O)CCC(C)C3` (stereo not given), the inhibition was 10.3% (inactive). Then `CCOC(=O)c1ccc(N2C(=O)CC(Sc3nc(O)c(CC)c(=O)[nH]3)C2=O)cc1` (stereo not given), with 26.2% (inactive); and `CC(C(=O)Nc1ccc(F)c(F)c1F)N1CCCCCC1` (stereo not given), with 13.7% (inactive); and `CCOc1ccccc1N(CC(=O)NC1CCCCC1)C(=O)CCCC(=O)Nc1ccccn1`, with 79.8% (active). As for `C=CCOc1c2ccc(C(=O)N(CC)c3ccc(OC)cc3)cc2nn1C`, the figure is 47.3% (inactive); as for `Cc1ccc(-c2cc(C(=O)Nc3nn[nH]n3)c3ccccc3n2)c(C)c1`, 23.9% (inactive); as for `CCOC(=O)c1c(NC(=S)Nc2ccccc2)sc2c1CCN(C)C2`, 24.5% (inactive). On to `COc1cccc(C(=O)NNC(=O)c2ccccc2Br)c1`, for which the inhibition is -182% (inactive). Then `O=C(NCc1ccco1)c1ccc(Cn2c(=O)c3sccc3n(Cc3ccc(F)cc3)c2=O)cc1`, with 79.7% (active).

Regarding `CCOC(=O)C1CCCN(C(=O)c2ccc(CS(=O)(=O)c3ccc(Br)cc3)o2)C1` (stereo not given), the inhibition was 49.8% (inactive). Take `COC(=O)C1C(=O)NCC1c1ccc(OC)cc1` (stereo not given): the inhibition is -19.7% (inactive).

With `CC(OC(=O)CN1C(=O)C2CCCCC2C1=O)C(=O)Nc1ncc(Cl)cc1Cl` (stereo not given), the inhibition was -1.7% (inactive).

Turning to `O=C(COc1ccc(Br)cc1F)NC1CCN(Cc2ccccc2)CC1`, the inhibition is 28.8% (inactive). Then `CNC(=O)n1ccc(C(=O)N2CCCCC2)n1`, with -19.7% (inactive); and `CC1Oc2ccccc2N(Cc2cccnc2)C1=O` (stereo not given), with 14% (inactive).

`Fc1ccccc1CCNc1nnnn1-c1ccccc1`: the inhibition was 31.4% (inactive). For `COc1ccc(Br)cc1CN1CCN(C(=O)c2cccc(OC)c2OC)CC1`, the inhibition was 52.9% (active). Take `Cc1ccc2c(c1)N(C(=O)CCC(=O)N1CCc3ccccc3C1)CCO2`: the inhibition is 13.6% (inactive).
